“And” between values parts separate entries of the source, which are not always exact repeats. Equal values may be shown once. The source made the active and inactive calls. The rule behind the calls is not given here.
Test: MDA-MB-436 breast carcinoma cell growth inhibition, synergistic combos for chromothripsis tumors, BGB or cisplatin combos (AID 1671458);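 note: cells exposed for 96 hours; 0% = vehicle DMSO and 100% = killing by high DMSO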
Details: MDA-MB-436 breast carcinoma growth inhibition, drug combinations; at 0.5 µM; stronger effect = higher value

Structure (SMILES)	inhibition
COc1ccccc1S(=O)(=O)Nc1ccc2c(c1)CN(C)C(=O)N2	-11.9% (inactive)
Cc1cc(C#N)cc(C)c1Oc1nc(Nc2ccc(C#N)cc2)nc(N)c1Br	-26.8% (inactive)
Nc1ncn(C2OC(CO)C(O)C2O)c(=O)n1 (stereo not drawn)	12.3% (inactive)
Cc1cc(C)c(Nc2ccnc(Nc3ccc(C#N)cc3)n2)c(C)c1	-14.9% (inactive)
COc1ccc(CC(N)C(=O)NC2C(CO)OC(n3cnc4c(N(C)C)ncnc43)C2O)cc1 (stereo not drawn)	57.5% (inactive) and 76.7% (inactive)
O=c1ccn(C2OC(CO)C(O)C2O)c(=O)[nH]1 (stereo not drawn)	10.4% (inactive) and -39.6% (inactive)
CC=C1NC(=O)C2CSSCCC=CC(CC(=O)NC(C(C)C)C(=O)N2)OC(=O)C(C(C)C)NC1=O (stereo not drawn)	71.3% (inactive) and 68.4% (inactive)
CN(C)CC(=O)Nc1ccc2[nH]c(=O)c3ccccc3c2c1	-4.41% (inactive) and -15.5% (inactive) and -5.43% (inactive)
CC1OC(n2cc(F)c(=O)[nH]c2=O)C(O)C1O (stereo not drawn)	-32.6% (inactive)
Nc1ccn(C2OC(CO)C(O)C2(F)F)c(=O)n1 (stereo not drawn)	67.3% (inactive) and 69.9% (inactive) and 70.3% (inactive)
Cc1cn(C2CC(N=[N+]=[N-])C(CO)O2)c(=O)[nH]c1=O (stereo not drawn)	-19.9% (inactive) and -9.1% (inactive)
CC(C=CC(=O)NO)=CC(C)C(=O)c1ccc(N(C)C)cc1 (stereo not drawn)	53.4% (inactive)
NC(=S)NN=Cc1ncccc1N	-24% (inactive)
CC(C)(C#N)c1ccc(N2C(=O)OCc3cnc4ccc(-c5cnc6ccccc6c5)cc4c32)cc1	-25% (inactive)
CC1CN(c2c(F)c(N)c3c(=O)c(C(=O)O)cn(C4CC4)c3c2F)CC(C)N1 (stereo not drawn)	-9.1% (inactive)
CCCCN(Cc1ccc(C(=O)NO)cc1)C(=O)Nc1ccccc1	2.63% (inactive) and 5.38% (inactive)
O=c1[nH]cnc2c1ncn2C1OC(CO)C(O)C1O (stereo not drawn)	-21.2% (inactive) and -4.5% (inactive)
Cc1cc(C=CC#N)cc(C)c1Nc1ccnc(Nc2ccc(C#N)cc2)n1	-19.9% (inactive)
CC(Oc1cc(-c2cnn(C3CCNCC3)c2)cnc1N)c1c(Cl)ccc(F)c1Cl (stereo not drawn)	2.15% (inactive)
O=C(O)c1cc2cccc([N+](=O)[O-])c2[nH]1	-23.3% (inactive)
O=c1[nH]c(=O)n(C2CC(O)C(CO)O2)cc1I (stereo not drawn)	-9.35% (inactive)

Same assay, conditions: MDA-MB-436 breast carcinoma growth inhibition, drug combinations; measured here: BGB combination; at 0.5 µM; stronger effect = higher value

Structure (SMILES)	inhibition
COc1ccccc1S(=O)(=O)Nc1ccc2c(c1)CN(C)C(=O)N2	-2.15%
Cc1cc(C#N)cc(C)c1Oc1nc(Nc2ccc(C#N)cc2)nc(N)c1Br	-22.5%
Nc1ncn(C2OC(CO)C(O)C2O)c(=O)n1 (stereo not drawn)	18%
Cc1cc(C)c(Nc2ccnc(Nc3ccc(C#N)cc3)n2)c(C)c1	-9.41%
COc1ccc(CC(N)C(=O)NC2C(CO)OC(n3cnc4c(N(C)C)ncnc43)C2O)cc1 (stereo not drawn)	54.4% and 71.5%
O=c1ccn(C2OC(CO)C(O)C2O)c(=O)[nH]1 (stereo not drawn)	7.3% and -43.2%
CC=C1NC(=O)C2CSSCCC=CC(CC(=O)NC(C(C)C)C(=O)N2)OC(=O)C(C(C)C)NC1=O (stereo not drawn)	57.2% and 55.5%
CN(C)CC(=O)Nc1ccc2[nH]c(=O)c3ccccc3c2c1	-3.67% and -13.7% and -14%
CC1OC(n2cc(F)c(=O)[nH]c2=O)C(O)C1O (stereo not drawn)	-38.6%
Nc1ccn(C2OC(CO)C(O)C2(F)F)c(=O)n1 (stereo not drawn)	56.1% and 61.1% and 59%
Cc1cn(C2CC(N=[N+]=[N-])C(CO)O2)c(=O)[nH]c1=O (stereo not drawn)	-17.7% and -10.4%
CC(C=CC(=O)NO)=CC(C)C(=O)c1ccc(N(C)C)cc1 (stereo not drawn)	39%
NC(=S)NN=Cc1ncccc1N	-21.8%
CC(C)(C#N)c1ccc(N2C(=O)OCc3cnc4ccc(-c5cnc6ccccc6c5)cc4c32)cc1	-28.5%
CC1CN(c2c(F)c(N)c3c(=O)c(C(=O)O)cn(C4CC4)c3c2F)CC(C)N1 (stereo not drawn)	-2.77%
CCCCN(Cc1ccc(C(=O)NO)cc1)C(=O)Nc1ccccc1	-2.67% and 11.6%
O=c1[nH]cnc2c1ncn2C1OC(CO)C(O)C1O (stereo not drawn)	-24.8% and -4.38%
Cc1cc(C=CC#N)cc(C)c1Nc1ccnc(Nc2ccc(C#N)cc2)n1	-6.06%
CC(Oc1cc(-c2cnn(C3CCNCC3)c2)cnc1N)c1c(Cl)ccc(F)c1Cl (stereo not drawn)	0.074%
O=C(O)c1cc2cccc([N+](=O)[O-])c2[nH]1	-25%
O=c1[nH]c(=O)n(C2CC(O)C(CO)O2)cc1I (stereo not drawn)	-10.8%

Same assay, conditions: MDA-MB-436 breast carcinoma growth inhibition, drug combinations; measured here: BGB combination; at 5 µM; stronger effect = higher value

Structure (SMILES)	inhibition
COc1ccccc1S(=O)(=O)Nc1ccc2c(c1)CN(C)C(=O)N2	-5.52%
Cc1cc(C#N)cc(C)c1Oc1nc(Nc2ccc(C#N)cc2)nc(N)c1Br	-28.6%
Nc1ncn(C2OC(CO)C(O)C2O)c(=O)n1 (stereo not drawn)	23.9%
Cc1cc(C)c(Nc2ccnc(Nc3ccc(C#N)cc3)n2)c(C)c1	25.9%
COc1ccc(CC(N)C(=O)NC2C(CO)OC(n3cnc4c(N(C)C)ncnc43)C2O)cc1 (stereo not drawn)	97.5% and 96%
O=c1ccn(C2OC(CO)C(O)C2O)c(=O)[nH]1 (stereo not drawn)	8.01% and -19.5%
CC=C1NC(=O)C2CSSCCC=CC(CC(=O)NC(C(C)C)C(=O)N2)OC(=O)C(C(C)C)NC1=O (stereo not drawn)	70.4% and 77.6%
CN(C)CC(=O)Nc1ccc2[nH]c(=O)c3ccccc3c2c1	-15.9% and -32.7% and -34.6%
CC1OC(n2cc(F)c(=O)[nH]c2=O)C(O)C1O (stereo not drawn)	-19.2%
Nc1ccn(C2OC(CO)C(O)C2(F)F)c(=O)n1 (stereo not drawn)	58% and 56% and 66.5%
Cc1cn(C2CC(N=[N+]=[N-])C(CO)O2)c(=O)[nH]c1=O (stereo not drawn)	-13.1% and -23.1%
CC(C=CC(=O)NO)=CC(C)C(=O)c1ccc(N(C)C)cc1 (stereo not drawn)	63.1%
NC(=S)NN=Cc1ncccc1N	39.5%
CC(C)(C#N)c1ccc(N2C(=O)OCc3cnc4ccc(-c5cnc6ccccc6c5)cc4c32)cc1	-0.266%
CC1CN(c2c(F)c(N)c3c(=O)c(C(=O)O)cn(C4CC4)c3c2F)CC(C)N1 (stereo not drawn)	-17.3%
CCCCN(Cc1ccc(C(=O)NO)cc1)C(=O)Nc1ccccc1	10.7% and 17.3%
O=c1[nH]cnc2c1ncn2C1OC(CO)C(O)C1O (stereo not drawn)	-28.5% and -13.8%
Cc1cc(C=CC#N)cc(C)c1Nc1ccnc(Nc2ccc(C#N)cc2)n1	-3.72%
CC(Oc1cc(-c2cnn(C3CCNCC3)c2)cnc1N)c1c(Cl)ccc(F)c1Cl (stereo not drawn)	18.2%
O=C(O)c1cc2cccc([N+](=O)[O-])c2[nH]1	-42.9%
O=c1[nH]c(=O)n(C2CC(O)C(CO)O2)cc1I (stereo not drawn)	-16.9%

— PubChem BioAssay
